Shiga inhibitor – inhibitors of Shiga toxin in Vero cells. Vero cells, Shiga toxin protein synthesis inhibition reporter. inhibition, % at 38.7 µM. 290,000 compounds, 9.2% hits. AID 2315; in the data active = inhibition mostly above about 28%, no sharp cut-off; inactive = mostly below about 43%
Pf growth 96h – P. falciparum growth inhibition at 96 hours | P. falciparum luciferase reporter growth, 96 h | Potency, µM (titrated, usually from 28.7 µM), actives largely listed as inhibitors | 320,000 compounds, 6.9% hits | AID 504834
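P. falciparum expressing integrated firefly luciferase grown in erythrocytes (2% hematocrit, 0.05% parasitemia final) with compounds for 96 hours at 37 C, 5% CO2. Growth inhibition read as loss of luminescence after adding luciferase detection reagent.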
Pf growth 48h – inhibits P. falciparum growth in the first generation, 48 h. P. falciparum luciferase growth in erythrocytes, 48 h. Potency, µM (highest dose often 28.7 µM), actives largely listed as inhibitors. 310,000 compounds, 5.9% hits. AID 504832
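In quantitative HTS format, infected erythrocytes bearing luciferase-reporter parasites were treated for a single generation at 37 C. Luminescence after adding detection reagent served as the growth measure.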
SARS PLP yeast – SARS-CoV PLP inhibition in yeast; S. cerevisiae expressing SARS-CoV PLpro, growth rescue; 330,000 compounds, 0.19% hits; Potency, µM (highest dose often 32.9 µM), actives largely listed as activators; AID 485353; calls by dose curve; note: nearly all actives have a fitted effect of over 55% in size
NS1 function inh – inhibitors of influenza NS1 protein function. 270,000 compounds, 0.4% hits. Potency, µM (series often up to 46.1 µM). AID 2326; calls by dose curve; note: actives are rising curves; nearly all actives have a fitted effect of over 50% in size
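Read-out: OD600 growth recovery of NS1-expressing budding yeast. Cells grown overnight at 30C in -URA glucose medium, washed, resuspended and diluted 1:100 in 2% galactose assay medium, pH 6.0. Same strain lacking NS1 served as positive control.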
CHX counter – counter-screen for Shiga toxin inhibitors: cycloheximide protein synthesis inhibition | AID 2314 | cell reporter, cycloheximide protein synthesis inhibition counterscreen | 300,000 compounds, 12% hits | max response, %; in the data active = max response mostly above about 13%, no sharp cut-off; inactive = mostly below about 14%; note: read at 38.3 µM for the half of the compounds with a filed dose
Of the large screens only hits and unclear results are named; the others gave an inactive call. Shown are actives, neighbours in structure and some others; about 21% of the full set was active somewhere. Unless noted, calls come from the whole dose curve; as a rule, active = well fitted inhibition curve with a large enough effect; inconclusive = small, poorly fitted or top-dose-only effect, or another doubt; inactive = no such curve, though single readings can be large or run the other way.

Cc1ccc(S(=O)(=O)N(CC(=O)NC2CC2)c2ccc(C)c(Cl)c2)cc1	Pf growth 96h inconclusive, Pf growth 48h inconclusive
COc1ccc(C2=C(Nc3ccc(F)cc3)c3ccccc3C2=O)cc1	none
CN(C)C(=O)Cn1c(SCC(=O)NCc2ccc3c(c2)OCO3)nc2ccccc21	none
CC(C)(C)C1CCC(=O)N(CCSc2ccccc2)CC1 (stereo not given)	Shiga inhibitor 62, CHX counter 32
CN[C@@H]1[C@H](O[C@@H]2O[C@H](C)[C@@](O)(CO)[C@H]2O[C@H]2[C@H](O)[C@H](O)[C@H](N=C(N)N)[C@@H](O)[C@@H]2N=C(N)N)O[C@@H](CO)[C@H](O)[C@H]1O	none (no result: Pf growth 96h, Pf growth 48h, SARS PLP yeast, NS1 function inh)
Cc1oc2ccc(OCc3ccc(Cl)cc3)cc2c1C(=O)O	Shiga inhibitor 86.6, CHX counter 26.7
COCCCNC(=O)/C(C#N)=C/c1c(N2CCN(c3ccccc3)CC2)nc2c(C)cccn2c1=O	Pf growth 96h 10µM, Pf growth 48h 13µM
O=C(Nc1ccc2nn(-c3ccccc3)nc2c1)c1ccc(Br)o1	Shiga inhibitor 74, Pf growth 48h inconclusive, CHX counter 13
COc1ccc(NC(=O)CNC(=O)Cn2cnc3sc(C)c(C)c3c2=O)cc1OC	Pf growth 96h 10µM
COc1ccc(NC(=O)C(=O)c2cn(CC(=O)N3CCCC3)c3ccccc23)cc1OC	Pf growth 96h inconclusive
CC12CCC(=O)N1c1ccccc1C(=O)N2c1ccccc1 (stereo not given)	none
COCCn1c(SC(C)C(=O)NCC2CCCO2)nc2sc3c(c2c1=O)CCC3 (stereo not given)	Pf growth 96h 8.28µM, Pf growth 48h inconclusive (no result: Shiga inhibitor, NS1 function inh, CHX counter)
O=C(c1ccc(S(=O)(=O)NCc2ccco2)cc1)N1CCCC(C(F)(F)F)C1 (stereo not given)	none (no result: Shiga inhibitor, NS1 function inh, CHX counter)
CC(C)CC(=O)Nc1cccc(-c2cn3ccsc3n2)c1	Shiga inhibitor 36.4, CHX counter 31.6
CCN(CC)CCOc1ccccc1C(=O)CCc1ccccc1	Pf growth 96h inconclusive (no result: Shiga inhibitor, SARS PLP yeast, NS1 function inh, CHX counter)
COCCn1nnnc1CN1CCC(NC(=O)c2ccc(Br)cc2)CC1	Pf growth 48h inconclusive
CCCS(=O)(=O)N1CCN(C(=O)COc2ccc(-c3ccccc3)cc2)CC1	none
Brc1ccc(CSc2nnc(-c3ccco3)o2)cc1	Shiga inhibitor 69, CHX counter 63
COc1ccc(N/C=C2/Sc3ccccc3NC2=O)cc1	Shiga inhibitor 88, CHX counter 44 (no result: NS1 function inh)
O=C(CN1CCN(S(=O)(=O)c2ccc(Br)cc2)CC1)Nc1ccc2c(c1)OCCO2	Pf growth 96h inconclusive, Pf growth 48h inconclusive
CN(C)C(=O)c1ccc(-n2cnc3ccccc3c2=O)cc1	Pf growth 96h 11.7µM (no result: NS1 function inh)
COc1cccc(/C=N/NC(N)=S)c1OCc1cccc(Cl)c1	Pf growth 96h 3.7µM, Pf growth 48h 11.7µM
Cc1ccccc1CC1(CO)CCCN(C(=O)CCCN2CCCCC2=O)C1 (stereo not given)	Pf growth 96h inconclusive, CHX counter 17
C/C(=N\N1CCN(c2ccccc2)CC1)c1ccncc1	Shiga inhibitor 46, CHX counter 22
Clc1ccc(OCCSCc2nc3ccccc3[nH]2)cc1	Pf growth 96h inconclusive, Pf growth 48h inconclusive
Cc1ccc(OCc2nnc(SCc3cc(=O)[nH]c4ccccc34)n2-c2ccccc2)cc1	Pf growth 96h 5.86µM, Pf growth 48h inconclusive
COc1ccc(N(C)C(=S)Nc2ccc3nc(C)c(C)nc3c2)cc1	Pf growth 96h 2.3µM (no result: SARS PLP yeast)
COc1ccc(C(=O)NC(CCSC)C(=O)N2CCCCCC2)cc1 (stereo not given)	none
CC(C)SCc1nc2ccccc2[nH]1	CHX counter 15.2 (no result: Pf growth 96h)
O=c1c(/C=N/OCc2ccc(Cl)cc2Cl)c[nH]n1-c1cccc(Cl)n1	none (no result: NS1 function inh)
CCOc1ccc(CCNC(=O)c2ccc(OCc3c(C)noc3C)cc2)cc1OCC	Pf growth 96h 7.4µM, Pf growth 48h inconclusive (no result: Shiga inhibitor, NS1 function inh, CHX counter)
O=C(CSc1nc(-c2ccccc2)nc2ccccc12)Nc1nccs1	Pf growth 96h inconclusive
O=C(Nc1ccc2c(c1)Cc1ccccc1-2)c1cccnc1	Shiga inhibitor 89, CHX counter 36
O=c1[nH]c2ccc(S(=O)(=O)N3CCCCC3)cc2o1	Pf growth 96h 10.4µM
c1ccc(CCNC2=NCCS2)cc1	Pf growth 96h inconclusive
COc1cccc(/C=N/NC(=S)Nc2cccc(S(=O)(=O)N(C)C)c2)c1	Pf growth 48h inconclusive
O=C(c1cccc(F)c1)N1CCC(c2nc3ccccc3s2)CC1	Pf growth 96h 4.1µM (no result: NS1 function inh)
Cc1ccc(Nc2c(-c3ccco3)nc3nc(C)cc(C)n23)cc1	Pf growth 96h inconclusive (no result: NS1 function inh)
COC(=O)C1=C(C)N(Cc2ccccc2)C(=NCc2ccc(OC)cc2)N[C@H]1c1cccc(F)c1	Pf growth 96h inconclusive, Pf growth 48h inconclusive

High-throughput results as filed in PubChem BioAssay.
